# Reference: PubChem BioAssay (NCATS)
# Records with an inconclusive call do not appear. Entries that show only a call come without a potency. Active and inactive are the calls of the source. Calls follow the shape of the dose curve; as a rule, active = well fitted curve in the direction sought with a large enough effect; inconclusive = small, poorly fitted or top-dose-only effect, or another doubt; inactive = no such curve, though single readings can be large; an effect the other way counts as inactive or inconclusive.
# Target: Calcium and integrin-binding protein 1 (Homo sapiens) (UniProt Q99828)
# Sequence (Q99828 whole entry, looked up): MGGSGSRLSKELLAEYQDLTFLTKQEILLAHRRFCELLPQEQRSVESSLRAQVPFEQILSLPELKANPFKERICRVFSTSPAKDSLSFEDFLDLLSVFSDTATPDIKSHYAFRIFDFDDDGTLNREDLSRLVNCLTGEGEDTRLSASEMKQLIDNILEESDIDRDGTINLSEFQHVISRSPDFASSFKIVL
# Assay: Primary qHTS for Identification of Calcium Integrin Binding Protein 1 (CIB1) Competitor (AID 1508620);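 also: GST tagged CIB1 binding a fluorescein labelled alphaIIb integrin peptide tracer; top concentration of the series differs between compounds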
# Settings: CIB1-GST / FITC-alphaIIb peptide fluorescence polarization; series mostly up to 114 µM
# In short: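 Fluorescence polarization competition: CIB1-GST (1 uM final) preincubated with compound 15 min at room temperature, then FITC-labeled alphaIIb peptide (100 nM final) added for another 15 min. Polarization read at Ex 480/Em 540.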
row,SMILES,Potency
1,CN1C(=O)CN=C(c2ccccc2)c2cc(Cl)ccc21,inactive
2,COc1cc(C[C@@H](C)N)c(OC)cc1C,inactive
3,CN1CCc2cc(Cl)c(O)cc2[C@H]2c3ccccc3CC[C@@H]21,inactive
4,O=C(CCCCl)c1ccc(F)cc1,inactive
5,O=C(CBr)Nc1ccc(Cl)cc1C(=O)c1ccccc1F,inactive
6,O=C1NCN(c2ccccc2)C12CCN(CCCOc1ccc(F)cc1)CC2,inactive
7,C[C@H](N)[C@H](O)c1ccc(O)c(O)c1,inactive

# System: not listed separately
# Assay: Counterscreen qHTS for small molecule stabilizers of the endoplasmic reticulum resident proteome: GLuc-NoTag assay (AID 1508627); also: potency is read from the fitted curve at half-maximal effect
# Settings: Gaussia luciferase NoTag secretion counterscreen, luminescence, thapsigargin 100 nM for final 4 h; series mostly up to 76.4 µM
# In short: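 Secreted GLuc lacking the SERCaMP modification is measured in SH-SY5Y cells exposed to compound for 19 h and then to thapsigargin (100 nM, 4 h) to deplete ER calcium; hits retested at 11 concentrations, up to 76.6 uM.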
row,SMILES,Potency
1,CN1[C@@H]2CC[C@H]1CC(OC(=O)c1cc(Cl)cc(Cl)c1)C2 (some centres not stated),inactive
2,CN1C2CCC(C)(C)C1CC(OC(=O)C(O)(c1cccs1)c1cccs1)C2 (configuration not stated),inactive
3,CC(C)=CCN1CC[C@@]2(C)c3cc(O)ccc3C[C@@H]1[C@@H]2C,inactive
4,CCC(=O)OC1(c2ccccc2)CCN(C)CC1,inactive
5,O=C1NCN(c2ccccc2)C12CCN(CCCOc1ccc(F)cc1)CC2,8.91 µM (active)
